Results taken from PubChem BioAssay (NCI).
Compounds without any hit were thinned out: in the full panel of roughly 79,000, 15% have a hit. Values without a mark were called inactive. Activity calls are given as the source filed them. Rule as the data show it: active = growth inhibition above about 70%; inactive = the rest.

Tests used:
[1] = NCI Yeast Anticancer Drug Screen. Data for the rad50 strain (AID 155);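 also: 0% = growth of vehicle-only cultures of the same strain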; conditions: S. cerevisiae rad50 strain growth inhibition, hits give high values
Method in brief: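 Genetically altered yeast (DNA repair pathway); compound treatment; growth inhibition vs vehicle ctrl.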

[2] = NCI Yeast Anticancer Drug Screen. Data for the mec2-1 strain (AID 157); conditions: S. cerevisiae mec2-1 strain, hits give high values
Method in brief: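 Growth inhibition is read against vehicle-treated controls after compound exposure of the mec2-1 yeast strain, which is defective in DNA damage repair or cell cycle control.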

[3] = NCI Yeast Anticancer Drug Screen. Data for the sgs1 mgt1 strain (AID 161);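 also: 0% = growth of cultures given vehicle only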; conditions: S. cerevisiae sgs1 mgt1 strain, hits give high values
Method in brief: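 Yeast cells carrying a defined DNA-repair defect were exposed to test compounds. Growth inhibition was measured relative to vehicle-treated controls.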

[4] = NCI Yeast Anticancer Drug Screen. Data for the cln2 rad14 strain (AID 165);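 also: 0% = growth equal to vehicle treated cultures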; conditions: S. cerevisiae cln2 rad14 strain, hits give high values
Method in brief: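 Growth inhibition, relative to vehicle-treated controls, is the read-out. The test organism is a yeast strain with defined genetic alterations, cln2 rad14.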

[5] = NCI Yeast Anticancer Drug Screen. Data for the bub3 strain (AID 167); conditions: S. cerevisiae bub3 mutant strain, hits give high values
Method in brief: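 Yeast carrying a defined mutation is treated with each compound, and growth is compared with that of vehicle-exposed cells to give inhibition.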

[6] = NCI Yeast Anticancer Drug Screen. Data for the mlh1 rad18 strain (AID 175); conditions: S. cerevisiae mlh1 rad18 strain growth inhibition, hits give high values
Method in brief: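 Cells of a genetically altered yeast strain, deficient in DNA damage repair, were treated with compound. Their growth was then compared with that of vehicle-treated cultures to give inhibition.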

[7] = at 5.0 µM (retest, dose inferred, filed as 0.5)
[8] = at 50.0 µM (retest, dose inferred, filed as 5.0)

SMILES	growth inhibition [1, 7]	growth inhibition [1, 8]	growth inhibition ([1]; at 50.0 µM)	growth inhibition [2, 7]	growth inhibition [2, 8]	growth inhibition ([2]; at 50.0 µM)	growth inhibition [3, 7]	growth inhibition [3, 8]	growth inhibition ([3]; at 50.0 µM)	growth inhibition [4, 7]	growth inhibition [4, 8]	growth inhibition ([4]; at 50.0 µM)	growth inhibition [5, 7]	growth inhibition [5, 8]	growth inhibition ([5]; at 50.0 µM)	growth inhibition [6, 7]	growth inhibition [6, 8]	growth inhibition ([6]; at 50.0 µM)
COc1ccc2c(c1)n([O-])c1cc(C#N)ccc1[n+]2=O	94% (active)	97% (active)	96.1% (active)	50%	97% (active)	45.6%	41%	80% (active)	35.9%	17%	59%	-11.7%	33%	87% (active)	44.9%	73% (active)	96% (active)	28.6%
CC1(C)CC(=O)C2=C(C1)OC1=C(C(=O)CC(C)(C)C1)C2CC(c1ccccc1)c1ccc(O)c(O)c1O (configuration not stated)	22%	30%	72.2% (active)	6%	-8%	22.8%	9%	2%	48.3%	5%	18%	28.2%	-11%	-23%	36%	30%	10%	56%
COC(=O)c1ccc(-c2ccccc2)cc1	-1%	83% (active)	82.3% (active)	1%	94% (active)	99.2% (active)	3%	82% (active)	98% (active)	-2%	55%	44.2%	10%	92% (active)	96% (active)	2%	86% (active)	96.8% (active)
Cc1ccc(NC(=O)COC(=O)c2cccc3c(=O)c4ccccc4[nH]c23)cc1	51%	89% (active)	74.8% (active)	27%	80% (active)	43.3%	40%	89% (active)	29.6%	21%	69%	61.6%	42%	81% (active)	72% (active)	49%	94% (active)	49.5%
O=C1OC2(CCCC2)OC1c1ccccc1 (configuration not stated)	2%	-7%	14.9%	-1%	2%	-17.6%	-2%	-7%	-9.7%	-4%	0%	72.2% (active)	-5%	-4%	13.2%	-5%	-9%	-6.4%
N#[N+]c1c([O-])ccc2nc3ccccc3nc12	-101%	12%	68.4%	-43%	-45%	40.7%	-56%	-30%	10.2%	-52%	-65%	-1.5%	-59%	-69%	-14.9%	-114%	-56%	66.9%
C/C(=N\NC(=S)N(C)C)c1cccnn1	95% (active)	99% (active)	84.8% (active)	91% (active)	99% (active)	91.4% (active)	92% (active)	98% (active)	87.3% (active)	94% (active)	95% (active)	86.8% (active)	95% (active)	99% (active)	89.5% (active)	96% (active)	99% (active)	83.2% (active)
CN(C)CCCCCNc1c2ccccc2nc2cccc([N+](=O)[O-])c12	73% (active)	95% (active)	90% (active)	52%	97% (active)	91.2% (active)	29%	33%	89.2% (active)	37%	62%	92.3% (active)	23%	47%	89% (active)	78% (active)	96% (active)	87.7% (active)
Cc1ccnc(-c2cc(C)ccn2)c1	6%	96% (active)	64%	-3%	98% (active)	23.1%	-4%	57%	57.9%	-1%	95% (active)	-46.7%	4%	91% (active)	-3.15%	7%	98% (active)	37.9%
CCOC(=O)C1CCN(Cc2ccccc2)CC1=O (configuration not stated)	61%	89% (active)	90% (active)	61%	92% (active)	91.3% (active)	68%	99% (active)	92.4% (active)	49%	100% (active)	90.2% (active)	81% (active)	98% (active)	90.7% (active)	49%	87% (active)	90.8% (active)
CCCCCCCCCCCCCC(=O)CBr	11%	84% (active)	87.5% (active)	4%	85% (active)	80.1% (active)	35%	99% (active)	84.5% (active)	2%	68%	66.2%	9%	98% (active)	85.8% (active)	5%	90% (active)	81.1% (active)
CC(C)COC(=O)c1ccc(N=Cc2ccc(C=Nc3ccc(C(=O)OCC(C)C)cc3)cc2)cc1	25%	25%	31.6%	16%	16%	-34.1%	14%	14%	-10.2%	7%	7%	1.75%	9%	9%	-20.8%	-1%	-1%	-12.3%
CCOC(=O)/C(C#N)=C\c1ccc(N(CCC(=O)O)CCC(=O)O)c(I)c1	1%	77% (active)	-6.7%	-4%	77% (active)	33.5%	3%	37%	-5.3%	-7%	77% (active)	53.8%	35%	93% (active)	-13.1%	10%	77% (active)	-6.35%
Cc1cc(N=Nc2ccccc2C)c(N)cc1N	-12%	56%	99.2% (active)	-11%	97% (active)	99.2% (active)	4%	90% (active)	99.5% (active)	-27%	40%	98.3% (active)	-14%	86% (active)	99.3% (active)	-13%	90% (active)	99.5% (active)
Oc1ccc2ccccc2c1.[Cu+2]	1%	20%	98% (active)	-1%	12%	97.2% (active)	-2%	6%	98.4% (active)	-4%	13%	83.2% (active)	2%	8%	94% (active)	0%	33%	98% (active)
CC(NNC(=S)N1CCCCCC1)c1cccnn1 (configuration not stated)	99% (active)	99% (active)	89% (active)	98% (active)	99% (active)	93% (active)	97% (active)	99% (active)	89.2% (active)	98% (active)	99% (active)	90.5% (active)	98% (active)	99% (active)	91.6% (active)	99% (active)	99% (active)	85% (active)
CC(C)c1ccc(/C=C(\NC(=O)c2ccccc2)c2nc3ccccc3[nH]2)cc1	-2%	60%	71.2% (active)	-27%	53%	86.1% (active)	-2%	67%	56.5%	-7%	49%	80.4% (active)	6%	71% (active)	88% (active)	-3%	62%	93.3% (active)
COc1ccc(/C=N/N=c2\[nH][nH]/c(=N\N=C\c3ccc(OC)c4ccccc34)c3ccccc23)c2ccccc12	15%	34%	57.6%	0%	59%	47.5%	4%	76% (active)	86.9% (active)	-7%	28%	37.6%	0%	78% (active)	33.4%	12%	85% (active)	65%
CCN(c1ccc(C=O)cc1)c1ccc([N+](=O)[O-])cc1[N+](=O)[O-]	3%	33%	50.5%	-1%	30%	26.2%	3%	70% (active)	74% (active)	1%	11%	18.2%	2%	23%	7.85%	8%	59%	38.7%
